PubChem BioAssay AID1159580 (chemical genetic matrix, 2015)
Out of some 5,500 compounds screened, about 2,000 (36%) were called active. About 18% were inconclusive and are not listed. No stated cut-off is given here; in the data, active means normalized growth mostly below about 0.91 (no sharp cut-off); inconclusive means no clear call, values can overlap the other calls; inactive means mostly above about 0.92. The list shows a part of the results.

Experiment: chemical genetic growth profiling, strain panel (AID 1159580);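 further: tested at 20 µM; growth read once vehicle control cultures reached saturation at 30 °C; 1 = growth at the plate median or of vehicle wells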
Settings: growth OD
[1] = S. cerevisiae deletion strains, locus YAL013W, strain DEP1, stronger effect = lower value
[2] = S. cerevisiae deletion strains, locus YBR229C, strain ROT2, stronger effect = lower value
[3] = S. cerevisiae deletion strains, locus YDL101C, strain DUN1, stronger effect = lower value
[4] = S. cerevisiae deletion strains, locus YDR150W, strain NUM1, stronger effect = lower value
[5] = S. cerevisiae deletion strains, locus YEL061C, strain CIN8, stronger effect = lower value
[6] = S. cerevisiae deletion strains, locus YGR078C, strain PAC10, stronger effect = lower value
[7] = S. cerevisiae deletion strains, locus YGR229C, strain SMI1, stronger effect = lower value
[8] = S. cerevisiae deletion strains, locus YHR030C, strain SLT2, stronger effect = lower value
[9] = S. cerevisiae deletion strains, locus YHR087W, strain rtc3, stronger effect = lower value
[10] = S. cerevisiae deletion strains, locus YJR043C, strain POL32, stronger effect = lower value
[11] = S. cerevisiae deletion strains, locus YJR075W, strain HOC1, stronger effect = lower value
[12] = S. cerevisiae deletion strains, locus YLR039C, strain RIC1, stronger effect = lower value
[13] = S. cerevisiae deletion strains, locus YLR058C, strain SHM2 (second series), stronger effect = lower value
[14] = S. cerevisiae deletion strains, locus YLR085C, strain ARP6, stronger effect = lower value
[15] = S. cerevisiae deletion strains, locus YLR262C, strain YPT6, stronger effect = lower value
[16] = S. cerevisiae deletion strains, locus YML094W, strain GIM5, stronger effect = lower value
[17] = S. cerevisiae deletion strains, locus YMR219W, strain ESC1, stronger effect = lower value
[18] = S. cerevisiae deletion strains, locus YMR263W, strain SAP30, stronger effect = lower value
[19] = S. cerevisiae deletion strains, locus YNL153C, strain GIM3, stronger effect = lower value
[20] = S. cerevisiae deletion strains, locus YNL298W, strain CLA4 (second series), stronger effect = lower value
[21] = S. cerevisiae deletion strains, locus YNL322C, strain KRE1, stronger effect = lower value
[22] = S. cerevisiae deletion strains, locus YNR030W, strain Alg12, stronger effect = lower value
[23] = S. cerevisiae deletion strains, locus YOL006C, strain TOP1, stronger effect = lower value
[24] = S. cerevisiae deletion strains, locus YPL055C, strain LGE1, stronger effect = lower value
[25] = S. cerevisiae deletion strains, locus YPL241C, strain CIN2, stronger effect = lower value
[26] = S. cerevisiae deletion strains, locus YPR135W, strain CTF4, stronger effect = lower value
[27] = S. cerevisiae strains, strain wild type, stronger effect = lower value

Measured: normalized growth

COc1cccc(-c2nc(C#N)c(N)o2)c1
inactive: [1] 0.987 | [2] 0.996 | [3] 0.995 | [4] 0.983 | [5] 1.02 | [6] 0.996 | [8] 0.708 | [9] 1 | [10] 0.968 | [11] 0.992 | [12] 0.945 | [13] 0.99 | [14] 0.79 | [15] 0.979 | [16] 1.01 | [17] 0.989 | [18] 0.944 | [19] 0.987 | [20] 0.946 | [21] 1.01 | [22] 0.989 | [23] 0.796 | [24] 0.966 | [25] 0.953 | [26] 0.871 | [27] 0.958
active: [7] 0.938

c1cc2c(cc1N=C1SCC3CCCCN13)OCO2 (configuration not stated)
inactive: [1] 1 | [2] 1.01 | [3] 1.02 | [4] 1.05 | [5] 0.991 | [6] 1.01 | [7] 0.997 | [8] 1.05 | [9] 0.995 | [10] 1.03 | [11] 1.03 | [12] 0.983 | [13] 1 | [14] 0.932 | [15] 1.12 | [16] 0.973 | [17] 1 | [18] 1.01 | [19] 1.02 | [20] 0.974 | [21] 1 | [22] 1 | [24] 0.996 | [25] 0.953 | [26] 1.05 | [27] 1

NC(=S)COc1ccccc1Cl
active: [14] 0.624 | [20] 0.799 | [23] 0.294
inactive: [1] 0.998 | [2] 0.985 | S. cerevisiae deletion strains, locus YCL061C, strain MRC1, stronger effect = lower value 1 | [3] 1 | S. cerevisiae deletion strains, locus YDL134C, strain PPH21, stronger effect = lower value 0.981 | [4] 0.998 | [5] 0.931 | [6] 1.03 | [8] 0.794 | [9] 1.04 | S. cerevisiae deletion strains, locus YJL187C, strain SWE1, stronger effect = lower value 0.983 | [10] 0.994 | [11] 1.01 | S. cerevisiae deletion strains, locus YKL190W, strain CNB1, stronger effect = lower value 0.968 | [12] 0.796 | [13] 0.982 | [15] 0.887 | [16] 0.947 | [17] 0.982 | [18] 1.01 | [19] 0.971 | [21] 0.994 | [22] 0.95 | [24] 1.04 | [25] 0.891 | [26] 0.801
